The entries come from a sample that favours hits as a whole.
RE007 growth inh: less growth of the S. pombe RE007 Vpr strain; S. pombe RE007 Vpr strain, BacTiter-Glo ATP luminescence, 24 h; Potency, µM (doses to about 92.2 µM), actives largely listed as inhibitors; hit rate 0.21% among 360,000; AID 651644; active = well fitted falling curve with a large enough effect; inconclusive = small, poorly fitted or top-dose-only effect; inactive = no such curve, though single readings can be large or run the other way; note: nearly all actives have a fitted effect of over 50% in size
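Fission yeast RE007 carrying one integrated HIV-1 vpr copy, seeded at OD 0.01 in PMG+AL medium with 23 nL pinned compound. Grown 24 h at 30 degrees; viability read by BacTiter-Glo luminescence after 5 min.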
Giardia FBPA inh: blocks Giardia fructose-bisphosphate aldolase activity; Potency, µM (titrated, usually from 59.6 µM), hits mostly inhibitors; AID 2451; hit rate 0.71% among 290,000; purified Giardia FBPA; A8B2U2; note: nearly all actives have a fitted effect of over 55% in size
Target sequence (A8B2U2 whole entry, looked up): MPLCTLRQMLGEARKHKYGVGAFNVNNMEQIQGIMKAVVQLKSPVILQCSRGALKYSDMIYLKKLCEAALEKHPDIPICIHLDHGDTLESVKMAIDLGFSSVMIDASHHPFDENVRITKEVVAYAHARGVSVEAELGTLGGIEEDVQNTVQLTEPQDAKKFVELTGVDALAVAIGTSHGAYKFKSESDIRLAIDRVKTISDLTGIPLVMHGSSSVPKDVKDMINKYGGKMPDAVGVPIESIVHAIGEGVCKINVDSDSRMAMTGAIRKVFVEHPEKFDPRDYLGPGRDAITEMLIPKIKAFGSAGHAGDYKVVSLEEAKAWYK
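Giardia FBPA (40 nM reagent) was preincubated 10 min at RT with compound (up to 57.5 uM final), then substrate plus GAPDH/TPI/NAD/arsenate coupling system with diaphorase/resazurin was added; resorufin fluorescence (525/598 nm) was read after 20 min.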
LmPK inh: blocks Leishmania mexicana pyruvate kinase activity; Q27686; purified LmPK, Kinase-Glo ATP luminescence, 1 h; Potency, µM (series often up to 57.5 µM), most hits filed as inhibitors; hit rate 0.37% among 290,000; AID 1721
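0.1 nM LmPK, 0.5 mM PEP, 0.1 mM ADP; 50 mM imidazole pH 7.2, 7 mM MgCl2, 50 mM KCl; 1 h RT. Kinase-Glo luminescence readout, normalized to no-enzyme (full inhibition) and uninhibited wells.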
Cycloheximide cs: affects cycloheximide protein synthesis inhibition readout, counter-screen; cell reporter, cycloheximide protein synthesis inhibition counterscreen; max response, %; hit rate 12% among 300,000; AID 2314; in the data active = max response mostly above about 13%, no sharp cut-off; inactive = mostly below about 14%; note: read at 38.3 µM for the half of the compounds with a filed dose
Tb PYK inh: blocks Trypanosoma brucei pyruvate kinase | Potency, µM (series often up to 76.8 µM), actives largely listed as inhibitors | hit rate 0.12% among 410,000 | Q57TT1 | TbPYK enzyme, Kinase-Glo Plus ATP luminescence, 45 min | AID 624173; note: nearly all actives have a fitted effect of over 50% in size
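Enzyme and substrate buffer are dispensed first and compound is pin-transferred. ADP at 130 uM final then starts the reaction, which runs 45 min at room temperature. Detection reagent is added for 10 min before luminescence is imaged.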
Shiga toxin inh: inhibitors of Shiga toxin in Vero cells; Vero cells, Shiga toxin protein synthesis inhibition reporter; inhibition, % at 38.7 µM; hit rate 9.2% among 290,000; AID 2315; in the data active = inhibition mostly above about 28%, no sharp cut-off; inactive = mostly below about 43%
Of the large screens only hits and unclear results are named; the others gave an inactive call. Unless noted, calls come from the whole dose curve; as a rule, active = well fitted curve in the direction sought with a large enough effect; inconclusive = small, poorly fitted or top-dose-only effect, or another doubt; inactive = no such curve, though single readings can be large; an effect the other way counts as inactive or inconclusive.

COc1cc(CC(=O)NCCc2ccc(OCc3ccccc3)cc2)c([N+](=O)[O-])cc1OC	Cycloheximide cs 49
NS(=O)(=O)c1cccc(C(=O)N2CCCc3ccccc32)c1	none (no result: Giardia FBPA inh, LmPK inh, Cycloheximide cs, Shiga toxin inh)
COC(=O)C1C(=O)C=C(Nc2ccc(F)cc2)CC1c1ccc(OC)cc1 (configuration not stated)	Cycloheximide cs 25
CCc1ccc(/C(C)=N/Nc2cc(Cl)nc(C)n2)cc1	none
Cc1nc(-c2ccc(NC(=O)c3ccccc3Br)cc2)cs1	Cycloheximide cs 55, Shiga toxin inh 57
COc1ccc(N2C(=O)c3ccc(C(=O)Nc4ccccc4O)cc3C2=O)cc1	none
COc1ccc(S(=O)(=O)N2CCCCC2)cc1NC(=O)c1cccc(S(=O)(=O)N2CC(C)OC(C)C2)c1 (configuration not stated)	none (no result: Giardia FBPA inh, LmPK inh, Cycloheximide cs, Shiga toxin inh)
COc1cccc(-c2nnc(-c3ccc(C(F)(F)F)cc3)o2)c1	Cycloheximide cs 27.3, Shiga toxin inh 49.2
COc1ccc(-n2c(C)cc(/C=C3\SC(=O)NC3=O)c2C)cc1	Cycloheximide cs 42, Shiga toxin inh 58
Cc1noc(C)c1-c1ccc2ncnc(NC(C)c3ccccc3)c2c1 (configuration not stated)	none (no result: RE007 growth inh, LmPK inh, Tb PYK inh)
Cc1cc(N2CCOCC2)nc2ccc(Cl)cc12	Cycloheximide cs 41, Shiga toxin inh 62
CCOc1cccc(NC(=O)c2sc3nc(-c4ccc(F)cc4)ccc3c2N)c1	none (no result: RE007 growth inh, Giardia FBPA inh, LmPK inh, Cycloheximide cs, Shiga toxin inh)
CCOc1ccccc1N(C)C(=O)CCS(=O)(=O)c1ccc2c(c1)NC(=O)CO2	none
CCCCOC(=O)Nc1ccc(N2CCOCC2)cc1	Cycloheximide cs 29, Shiga toxin inh 80
Cc1cc(Nc2cccc(C(=O)O)c2)n2nc(C)nc2n1	none (no result: RE007 growth inh, Giardia FBPA inh, LmPK inh, Cycloheximide cs, Shiga toxin inh)
CSc1nc(-c2ccc(Cl)cc2)nn1C(=O)c1ccccc1	Cycloheximide cs 24, Shiga toxin inh 112
CSc1ccc(CCNC(=O)c2ccc3c(c2)nc2n3CCC(C)C2)cc1 (configuration not stated)	none (no result: RE007 growth inh, Giardia FBPA inh, LmPK inh, Cycloheximide cs, Shiga toxin inh)
Cc1ccc2c(c1)c1c(c(=O)n(-c3cccc(Cl)c3)c(=O)n1CC(=O)N1CCCC1)n2C	none (no result: RE007 growth inh, Giardia FBPA inh, LmPK inh, Cycloheximide cs, Shiga toxin inh)
CC(=O)c1ccc(NC(=O)OCCN2CCN(Cc3ccccc3)CCC2=O)cc1	none (no result: RE007 growth inh, LmPK inh, Tb PYK inh)
COc1ccc(C2CC(=O)N(Cc3ccc(F)cc3)c3ccccc3S2)cc1OC (configuration not stated)	none (no result: RE007 growth inh, Giardia FBPA inh, LmPK inh, Cycloheximide cs, Shiga toxin inh)
COc1ccc(-n2c(C)cc(C(=O)CN3C(=O)c4ccccc4C3=O)c2C)cc1	Cycloheximide cs 20
Nc1nnc(SCC(=O)Nc2ccccc2)s1	Cycloheximide cs 10
C/C(=N\NC(=O)COc1ccccc1)c1cccs1	Cycloheximide cs 54, Shiga toxin inh 70
CSc1nc(-c2ccccc2)nn1C(=O)c1ccc(Cl)cc1	Cycloheximide cs 17
Cc1cccc(OCc2nc(-c3nonc3N)no2)c1C	Cycloheximide cs 56, Shiga toxin inh 53
CCOc1cc(/C=N/NC(=O)c2cccs2)ccc1OC(=O)N1CCOCC1	Cycloheximide cs 45.1, Shiga toxin inh 108.7
CN(C)c1ccc(C2Nc3ccccc3C(=O)N2NS(C)(=O)=O)cc1 (configuration not stated)	Cycloheximide cs 15
COc1ccc(/C(N)=N/OC(=O)Cc2cccs2)cc1OC	Cycloheximide cs 27, Shiga toxin inh 33
O=C(NCc1cc(Cl)cc(Cl)c1)c1csc([C@@H]2C[C@H](O)[C@@H](CO)O2)n1	none (no result: Giardia FBPA inh, LmPK inh, Cycloheximide cs, Shiga toxin inh)
Cc1ccc(NS(=O)(=O)c2ccc(C(=O)N3CCCCCC3)cc2)cc1	none (no result: Giardia FBPA inh, LmPK inh, Cycloheximide cs, Shiga toxin inh)
CCCc1ccc2oc(C(=O)N(C)Cc3nccs3)c(C)c2c1	Cycloheximide cs 56, Shiga toxin inh 117 (no result: Giardia FBPA inh)
CO[C@@H]1COC(=O)[C@H](COCc2ccccc2)NC(=O)C/C=C\[C@@H](C)[C@H](OC)COC(=O)[C@H](COCc2ccccc2)NC(=O)C/C=C\[C@H]1C	none (no result: RE007 growth inh, LmPK inh, Cycloheximide cs, Tb PYK inh, Shiga toxin inh)
COc1ccc(C(=O)On2c(-c3ccc(Br)cc3)nc3ccccc3c2=O)cc1	RE007 growth inh inconclusive, Cycloheximide cs 32, Shiga toxin inh 93
COc1ccc(Cl)cc1NC(=O)Nc1cnccn1	none
C=CCn1c(-c2ccc(OC)cc2)nc2ccccc21	RE007 growth inh inconclusive, Cycloheximide cs 36, Shiga toxin inh 30
Nc1nonc1OCCc1ccccc1	Cycloheximide cs 12
O=[N+]([O-])c1ccc(-c2cnc(SCc3ccccc3Cl)[nH]2)cc1	Cycloheximide cs 28, Shiga toxin inh 58
COc1ccc2nc(N3CCCC(C(=O)NCCCN4CCN(C)CC4)C3)sc2c1 (configuration not stated)	none
O=C(COc1ccccc1F)Nc1ccc(-c2nc3ccccc3s2)cc1	none (no result: RE007 growth inh, Giardia FBPA inh, LmPK inh, Cycloheximide cs, Shiga toxin inh)

Bioassay records: PubChem, National Center for Advancing Translational Sciences (NCATS)
